This is an account of results in PubChem BioAssay (NCI).

The panel holds about 83,000 compounds, 20% with a hit somewhere; the sample as a whole holds those more often.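 Treatment: one concentration, 48 hours, 96-well format. Scoring: percent growth, with anything below 10 considered active.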 A number with no mark means an inactive call. Calls of active or inactive are those of the source.

Test systems include DU-145 prostate; K-562 leukemia; MALME-3M melanoma; MDA-MB-231 breast; RXF 393 renal; SF-268 CNS; SF-295 CNS; SF-539 CNS; UACC-257 melanoma; M14 melanoma; HCT-15 colon; HT29 colon; SNB-75 CNS; SNB-19 CNS; U251 CNS; PC-3 prostate; SK-MEL-5 melanoma; UACC-62 melanoma; LOX IMVI melanoma; SK-MEL-28 melanoma.
Assay in all cases: NCI-60 one-dose screen, 48 h (100 = growth as untreated, 0 = no growth, -100 = all killed)
What all share (conditions): 10 µM unless noted

`COc1ccc(N=Nc2c(N)nn3c(N)c(C#N)c(-c4ccc(C)cc4)nc23)cc1`: the growth with DU-145 prostate was 42.2%; in the assay with K-562 leukemia it was 36.1%; in the assay with MALME-3M melanoma it was 93.7%; in the assay on MDA-MB-231 breast it was 42.4%; in the assay with RXF 393 renal it was 65.1%; in the assay on SF-268 CNS it was 67.5%. Further, the growth is 58.1% with SF-295 CNS; 52.4% in the assay on SF-539 CNS; 92.7% in the assay with UACC-257 melanoma; 61.6% in the assay with M14 melanoma; 47.8% with HCT-15 colon; 66.1% in the assay on HT29 colon. For the same compound, the growth was 22.9% in the assay with SNB-75 CNS; 89.5% with SNB-19 CNS; 74.4% in the assay on U251 CNS; 36.8% in the assay on PC-3 prostate; 55.4% in the assay with SK-MEL-5 melanoma; 78.5% in the assay with UACC-62 melanoma. The results for the growth with LOX IMVI melanoma and in the assay with SK-MEL-28 melanoma were 50.1% and 91.1%, respectively.
For the compound `CCCSc1nnc(-c2c(C)nc3sccn23)o1`, the growth is 96.7% in the assay with DU-145 prostate; 88.4% with K-562 leukemia; 104% in the assay on MALME-3M melanoma; 74.6% with MDA-MB-231 breast; 82.9% in the assay on RXF 393 renal; 89.1% in the assay with SF-268 CNS. Further, the growth is 87.1% in the assay on SF-295 CNS; 90.9% in the assay with SF-539 CNS; 93.6% in the assay on UACC-257 melanoma; 99.6% in the assay on M14 melanoma; 65.8% with HCT-15 colon; 101% in the assay on HT29 colon. The growth is 91.5% with SNB-75 CNS; 81.2% in the assay on SNB-19 CNS; 87.5% with U251 CNS; 86.6% in the assay with PC-3 prostate; 81.6% in the assay on SK-MEL-5 melanoma; 69.1% in the assay on UACC-62 melanoma. Further, the values for the growth in the assay on LOX IMVI melanoma and in the assay with SK-MEL-28 melanoma were 88.9% and 106%, respectively.
Consider `O=S(=O)(c1nc(-c2ccc(Br)cc2)oc1-c1ccc(Cl)cc1)N1CCCC(O)C1` (stereo not given), for which the growth with DU-145 prostate was 72.6%; with K-562 leukemia it was 33.8%; with MALME-3M melanoma it was 74.8%; in the assay with MDA-MB-231 breast, 60%; in the assay on RXF 393 renal, 51.3%; with SF-268 CNS, 63%. For the same compound, the growth was 58.1% in the assay on SF-295 CNS; 84.5% with SF-539 CNS; 80.3% in the assay with UACC-257 melanoma; 69.7% with M14 melanoma; 42.6% with HCT-15 colon; 11.2% in the assay on HT29 colon. Moreover, the growth in the assay on SNB-75 CNS was 94.6%; in the assay on SNB-19 CNS, 62%; in the assay with U251 CNS, 64.8%; with PC-3 prostate it was 28.2%; in the assay on SK-MEL-5 melanoma, 82.6%; with UACC-62 melanoma, 53.8%. Moreover, the figures for the growth with LOX IMVI melanoma and in the assay with SK-MEL-28 melanoma were 4.05% (active) and 79.4%, respectively.
Turning to `O=c1[nH]c2ccccc2cc1CSc1ccccc1Nc1nccc(-c2ccc3c(c2)OCO3)n1`, the growth is 85.1% with DU-145 prostate; 87.6% with K-562 leukemia; 80.2% with MALME-3M melanoma; 85.4% in the assay with MDA-MB-231 breast; 81.5% in the assay with RXF 393 renal; 63.2% with SF-268 CNS. Moreover, the growth with SF-295 CNS is 75.3%; in the assay with SF-539 CNS it was 63.9%; in the assay with UACC-257 melanoma it was 94.4%; in the assay with M14 melanoma, 89.3%; in the assay on HCT-15 colon, 95.1%; with HT29 colon, 94.4%. For the same compound, the growth with SNB-75 CNS was 9.83% (active); in the assay on SNB-19 CNS, 63.1%; with U251 CNS, 51.3%; in the assay with PC-3 prostate, 79.2%; in the assay on SK-MEL-5 melanoma, 87.2%; with UACC-62 melanoma, 68.5%. Further, the growth was 76.5% in the assay with LOX IMVI melanoma and 83% in the assay with SK-MEL-28 melanoma.
As for `COc1ccc(-c2nc3ccc(-c4nnc(SCc5ccccc5)o4)cc3[nH]2)cc1`, the growth is 10.2% in the assay with DU-145 prostate; 11.2% with K-562 leukemia; -74.9% (active) with MALME-3M melanoma; -67.3% (active) with MDA-MB-231 breast; -75.3% (active) in the assay with RXF 393 renal; -6.18% (active) in the assay on SF-268 CNS. The growth with SF-295 CNS was -75% (active); in the assay on SF-539 CNS it was -99.7% (active); with UACC-257 melanoma it was 21.8%; in the assay on M14 melanoma, 5.59% (active); in the assay with HCT-15 colon it was -17.4% (active); with HT29 colon, 9.58% (active). Besides, the growth was -82.8% (active) in the assay with SNB-75 CNS; 2.92% (active) with SNB-19 CNS; -77.1% (active) in the assay with U251 CNS; 20.1% in the assay on PC-3 prostate; -21.7% (active) with SK-MEL-5 melanoma; -72.3% (active) with UACC-62 melanoma. The growth was -96.6% (active) with LOX IMVI melanoma and -36.3% (active) with SK-MEL-28 melanoma.
Turning to `NC(=O)c1ccc(-c2ccc3ncnc(N4CCc5cc(F)c(Cl)cc54)c3c2)cn1`, the growth with DU-145 prostate was 49.5%; in the assay on K-562 leukemia, 34.7%; in the assay with MALME-3M melanoma, 78.9%; with MDA-MB-231 breast, 49.3%; in the assay on RXF 393 renal, 40.9%; in the assay with SF-268 CNS it was 95.6%. For the same compound, the growth with SF-295 CNS is 79.4%; in the assay with SF-539 CNS it was 63%; with UACC-257 melanoma, 110%; in the assay on M14 melanoma it was 70.2%; with HCT-15 colon it was 59.9%; in the assay with HT29 colon, 91.6%. The growth in the assay on SNB-75 CNS is 106%; with SNB-19 CNS it was 74.3%; in the assay with U251 CNS, 87.4%; with PC-3 prostate, 50.8%; in the assay on SK-MEL-5 melanoma it was 76.2%; with UACC-62 melanoma, 71.8%. Further, the results for the growth in the assay with LOX IMVI melanoma and with SK-MEL-28 melanoma were 57% and 91.7%, respectively.
On to `COc1ccc(/C=C/C(=O)c2ccc(OC)c(S(N)(=O)=O)c2)c(C(F)(F)F)c1`, for which the growth with DU-145 prostate is 16.4%; in the assay with K-562 leukemia it was 7% (active); in the assay on MALME-3M melanoma, 17.8%; in the assay with MDA-MB-231 breast, 5.46% (active); in the assay on RXF 393 renal, 16.4%; in the assay with SF-268 CNS, 15.5%. Besides, the growth was 37.5% with SF-295 CNS; -84.9% (active) with SF-539 CNS; 62.3% in the assay with UACC-257 melanoma; -48.5% (active) with M14 melanoma; -52% (active) in the assay on HCT-15 colon; 6.34% (active) with HT29 colon. The growth is 37.6% with SNB-75 CNS; -28.6% (active) in the assay with SNB-19 CNS; -64.7% (active) in the assay with U251 CNS; 11.2% in the assay on PC-3 prostate; 18.9% with SK-MEL-5 melanoma; 30.6% with UACC-62 melanoma. The growth in the assay with LOX IMVI melanoma was -93% (active); in the assay with SK-MEL-28 melanoma, 35.5%.
